Several values for one entry are separate records, joined by “and”; a condition that tells them apart may be missing. Equal entries are not always repeated. Inconclusive results are not listed. Unmarked numbers belong to inactive results. Activity calls are given as the source filed them. Calls come from the whole dose curve; as a rule, active = well fitted cell-killing curve with a large enough effect in the repeat runs; inconclusive = weak or mixed curves, or effect the other way; inactive = flat fitted curve, though single readings scatter.
experiment: qHTS assay to identify small molecule agonists of the sonic hedgehog signaling (Shh) pathway - cell viability counter screen (AID 1259366); conditions: NIH/3T3 Gli1-Luc viability, CellTiter-Fluor, 24 h; series mostly up to 92.4 µM; viability change, negative = cytotoxic: at the top concentration; note: nearly all actives have a fitted effect of over 50% in size
Source text: National Center for Advancing Translational Sciences [NCATS]
NIH Chemical Genomics Center [NCGC]
U.S. Environmental Protection Agency [EPA]
National Institutes of Environmental Health Sciences [NIEHS]
National Toxicology Program [NTP]
U.S. Food and Drug Administration [FDA]
The sonic hedgehog (Shh) pathway is essential for normal embryonic development. Dysregulation of the Shh pathway can cause severe developmental defects in organs. Therefore chemicals that interfere with the pathway are potential developmental toxicants. A cell line designated 3T3Gli1-Luc (DMB/OARSA/CFSAN/FDA, Laurel, MD), a NIH/3T3 derived clone containing stably integrated Gli1-Luc reporter is used to detect chemical interference of the Shh pathway, by changes in the expression of the firefly Luc gene under the control of the Gli1 transcriptional response element. This cell line was used to screen Tox21 libraries for identifying and prioritizing the potential developmental toxicants that interfere Shh pathway. The cytotoxicity of the compounds was tested in parallel by measuring the cell viability using CellTiter-Fluor assay system (Promega, Madison, WI) in the same wells.
Tox21 Assay Protocol Summary:
3T3 Gli1-Luc cells were dispensed at 2,000 per well in 5uL of culture medium into white solid bottom 1536-well plates (Greiner Bio-One, Monroe, NC) using a Multidrop Combi (Thermo Scientific, Waltham, MA) dispenser. The assay plates were incubated at 37 C and 5% CO2 for 4hr, and then 23nL of compounds dissolved in DMSO and positive control were transferred using a Pintool station (Wako, San Diego, CA). The assay plates were incubated at 37C and 5% CO2 for 24hr. For viability read, after 23hr of compound treatment, 1uL of CellTiter-Fluor reagent (Promega Corporation, Madison, WI) was added to each well of the assay plates using Flying Reagent Dispenser (FRD, Aurora Discovery, San Diego, CA) and incubated the assay plates at 37C for 1hr. The fluorescence signal was quantified using a ViewLux plate reader (Perkin Elmer, Shelton, CT).
% is set by controls: 0 for no effect and ±100 for the full control effect; potency is the fitted concentration of half-maximal effect.

Row | Structure (SMILES) | viability change, negative = cytotoxic | Potency
1 | C1=CCC=C1 | 0.627% | 
2 | C[N+]1(C)[C@@H]2CC[C@H]1CC(OC(=O)C(CO)c1ccccc1)C2 (stereo not given in full) | 0.625% [at 42.5 µM] | 
3 | O=S(=O)(O)F | 13.4% | 
4 | CCO/N=C(\CC)C1=C(O)CC(c2c(C)cc(C)cc2C)CC1=O (stereo not given) | 2.86% | 
5 | CC(Cl)CCl (stereo not given) | -1.15% | 
6 | Nc1c(Cl)c(Cl)c(Cl)c(Cl)c1Cl | -5.77% | 
7 | O=C1C2(Cl)C3(Cl)C4(Cl)C(Cl)(Cl)C5(Cl)C3(Cl)C1(Cl)C5(Cl)C24Cl (stereo not given) |  | 26.9 µM (active)
8 | ClCBr | -4.85% | 
9 | Cc1ccc([N+](=O)[O-])[c]2c1[O][Hg]2 |  | 2.66 µM (active)
10 | CC(C)C(Br)C(=O)NC(N)=O (stereo not given) | 6.74% [at 42.5 µM] | 
11 | [O]=[Cr](=[O])([OH])[O][Cr](=[O])(=[O])[OH] |  | 30.9 µM (active) and 30.6 µM (active)
12 | O=C(CCCCl)c1ccc(F)cc1 | 1.51% [at 42.5 µM] | 
13 | CCCCCON=O | 5.08% | 
14 | CC(Cc1ccc2c(c1)OCO2)NO (stereo not given) | 1.89% | 
15 | CC(C)(C)c1ccc(OP(=O)(Oc2ccccc2)Oc2ccccc2)cc1 | -11.1% | 
16 | NC(=O)C(Cl)Cl | 1.05% | 
17 | CC(=O)O.CC(=O)O.CC(=O)O.CC(=O)O.CC(=O)O.CC(=O)O.CC(=O)O.O.O.[Cr].[Cr].[Cr] | -3.09% | 
18 | CC(Cc1ccc(OCC(=O)O)cc1)NCC(O)c1csc(C(F)(F)F)n1 (stereo not given) |  | 6.11 µM (active)
19 | CC(=O)C(Cl)C(=O)N(C)C (stereo not given) | -3.59% | 
20 | O=c1[nH]c(Cl)c(Cl)cc1Cl | -2.9% | 

Row | Structure (SMILES) | viability change, negative = cytotoxic | Potency
21 | C=CC(=O)[O][Sn]([CH2]CCC)([CH2]CCC)[CH2]CCC |  | 0.243 µM (active)
22 | CN(C)CCc1c[nH]c2ccccc12 | 6.28% | 
23 | CC(=O)[O-].CC(=O)[O-].CC(=O)[O-].[Sb+3] | 5.24% [at 3.27 µM] | 
24 | CNC(=O)Oc1cc(C)cc(C(C)C)c1 | -2.27% | 
25 | Clc1c(Cl)c(Cl)c(Cl)c(Cl)c1Cl | 1.7% [at 8.39 µM] | 
26 | COc1ccc2[nH]cc(CCN(C(C)C)C(C)C)c2c1 | -5.97% | 
27 | CCCCN(CCCC)C(=S)S | 4.42% | 
28 | C[C@H]1[C@H](c2ccc(Cl)cc2)SC(=O)N1C(=O)NC1CCCCC1 | -1.51% | 
29 | COP(=S)(OC)Oc1nc(Cl)c(Cl)cc1Cl | 3.1% | 
30 | Cc1nn(-c2cc(NS(C)(=O)=O)c(Cl)cc2Cl)c(=O)n1C(F)F | 0.398% | 
31 | CCOC(=O)Cc1ccccc1 | 6.92% | 
32 | CCN(CC)CCN1C(=O)CN=C(c2ccccc2F)c2cc(Cl)ccc21 | -17.8% [at 42.5 µM] | 
33 | CC(C)Br | 2.1% | 
34 | Fc1ccc(C(OCCN2CCN(CCCc3ccccc3)CC2)c2ccc(F)cc2)cc1 |  | 18.8 µM (active)
35 | COC(=O)N(OC)c1ccccc1COc1ccn(-c2ccc(Cl)cc2)n1 | -13.4% | 
36 | O=C(NC(=O)c1ccccc1Cl)Nc1ccc(OC(F)(F)F)cc1 | 2.84% | 
37 | O=P(Cl)(Cl)Cl | 0.295% | 
38 | CNC(=O)O/N=C(\C)C(C)S(C)(=O)=O (stereo not given) | 12.2% [at 872 µM] | 
39 | Cc1ccn2nc(S(=O)(=O)Nc3c(F)cccc3F)nc2n1 | 2.04% | 
40 | COC(=O)c1cc(Oc2ccc(Cl)cc2Cl)ccc1[N+](=O)[O-] | -0.532% | 

— PubChem BioAssay (Tox21)
